Bioassay records: PubChem, National Center for Advancing Translational Sciences (NCATS)
KB-3-1 cytotox: qHTS assay for MDR1-selective chemotherapeutics: Primary screen using the parental adenocarcinoma cell KB-3-1; KB-3-1 viability, CellTiter-Glo ATP luminescence, 72 h; Potency, µM (doses to about 46.1 µM), actives largely listed as cytotoxic; 400,000 compounds, 1.4% hits; AID 1347075, 2019; note: % is set by controls: 0 for no effect and ±100 for the full control effect; nearly all actives have a fitted effect of over 60% in size
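Screening of KB-3-1 cells (DMEM, 10% FBS, phenol-red free) ran from lowest to highest compound concentration; after 72 h at 37 °C viability was read luminescently and curves fitted.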
MCF10A rereplic: A quantitative high throughput screen for small molecules that induce DNA re-replication in MCF 10a normal breast cells. AID 624296, 2012. 350,000 compounds, 2.9% hits. MCF 10A DNA re-replication, Hoechst nuclear intensity, 48 h. Potency, µM (titrated, usually from 46.1 µM), for inactives: at the highest dose activity, positive = re-replication, usual class: activators; note: % of control where 0% means no effect; nearly all actives have a fitted effect of over 50% in size
PINK1 modulator: A Quantitative High throughput Screen to Identify Chemical Modulators of PINK1 Expression | 410,000 compounds, 0.2% hits | PINK1 immunofluorescence, high-content cytometry, 24 h | AID 624263, 2012 | Potency, µM (series often up to 76.6 µM), for the others: at the highest dose activation (PINK1 increase), most hits filed as activators; active = well fitted activation curve with a large enough effect; inconclusive = small, poorly fitted or top-dose-only effect; cell line not stated here; note: % of control where 0% means no effect; nearly all actives have a fitted effect of over 65% in size
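Decision-based qHTS: stable cells, 24 h exposure to five compound concentrations, CCCP as control. Fixed cells stained for PINK1 plus nuclear, mitochondrial and cell markers, cytometer read.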
SW480 rereplic: A quantitative high throughput screen for small molecules that induce DNA re-replication in SW480 colon adenocarcinoma cells; Potency, µM (top dose mostly 46.1 µM), inactives show at the top dose re-replication activation, most hits filed as activators; 340,000 compounds, 1.8% hits; SW480 DNA re-replication, Hoechst DNA content imaging, 48 h; note: % of control where 0% means no effect; nearly all actives have a fitted effect of over 55% in size
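SW480 cells exposed to compounds for 48 hr at 37 C, 5% CO2, then Hoechst-stained 40 min. Nuclear DNA content imaged by fluorescence scanning (405 nm excitation, 500-530 nm emission); re-replication scored as increased high-intensity nuclei.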
KB-V1 cytotox: qHTS assay for MDR1-selective chemotherapeutics: Primary screen using the drug-selected MDR subline cells KB-V1; KB-V1 MDR cells viability, CellTiter-Glo, 72 h; Potency, µM (titrated, usually from 46.1 µM), usual class: cytotoxic; 400,000 compounds, 3.4% hits; note: % is set by controls: 0 for no effect and ±100 for the full control effect; nearly all actives have a fitted effect of over 60% in size
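Potencies derive from concentration-effect curves fitted to normalized luminescence (CellTiter-Glo) of KB-V1 cells treated for 72 h at 37 degrees C in phenol-red-free DMEM containing 10% FBS.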
* marks the source's active call; other numbers are inactive results; i = inactive; ? = inconclusive; . = not tested or not shown; [ ] = another dose, or the depositor's remark. A selection: hits, their analogues and other compounds. The true share with any hit is near 6.7%. Unless noted, calls come from the whole dose curve; as a rule, active = well fitted curve in the direction sought with a large enough effect; inconclusive = small, poorly fitted or top-dose-only effect, or another doubt; inactive = no such curve, though single readings can be large; an effect the other way counts as inactive or inconclusive. Potency is the fitted concentration of half-maximal effect.

SMILES	KB-3-1 cytotox	MCF10A rereplic	PINK1 modulator	SW480 rereplic	KB-V1 cytotox
CCOC(=O)c1c(NC(=O)CC2Nc3ccccc3NC2=O)sc(C)c1C (configuration not stated)	i	?	13µM*	?	i
CCc1ccc(N(C(=O)CCC(=O)Nc2cc(C)on2)C(C(=O)NC(C)(C)C)c2ccc(OC)cc2)cc1 (configuration not stated)	i	?	6%	3%	?
COc1ccc(C2CC(O)(c3ccccc3)Oc3cc(OC)cc(OC)c32)cc1 (configuration not stated)	?	21µM*	1%	-4%	i
CC(C)c1ccc(Nc2nc(Cl)nc(NCCO)n2)cc1	i	3%	5%	-3%	i
OCc1ccc(-c2cncc3nccn23)cc1	i	.	-1%	.	i
CC1CCc2sc3ncn4nc(C(=O)NCc5ccco5)nc4c3c2C1 (configuration not stated)	i	2%	8%	-5%	6.5µM*
CCc1nc2cc(C(=O)N(C)CC3CCCN(C)C3)cc(NC(=O)c3ccccc3OC)c2n1C (configuration not stated)	.	.	0%	.	.
O=C1CC(c2ccco2)Cc2[nH]c(=O)c(C(=O)Nc3ccccc3)cc21 (configuration not stated)	i	.	0%	.	i
Nc1nonc1-n1nnc(C(=O)N/N=C/c2ccccc2)c1CSc1ccccc1	i	?	8%	?	i
COc1ccc(NC(=O)C2Cc3c(-c4ccc(NC(C)=O)cc4)ccnc3O2)cn1 (configuration not stated)	10µM*	.	7%	.	?
Nc1c(-c2cccc(Cl)c2)cnn1-c1cccc(C(F)(F)F)c1	?	11%	?	3%	21µM*
Nc1nnc(CC(c2ccccc2)c2ccccc2)s1	i	17%	-4%	-2%	23µM*
Cc1ccccc1-c1nnc(SC(C)C(=O)NC2CCCC2)o1 (configuration not stated)	i	1%	1%	-3%	21µM*
O=C(c1ccc(Cl)cc1)c1oc2ccccc2c1CS(=O)(=O)c1ccccc1	i	?	11%[38.3 µM]	-2%	6.5µM*
Cc1cccc(C(=O)N2CCC(=O)N(C(COCc3cccc(C(F)(F)F)c3)Cc3ccccc3)CC2)c1 (configuration not stated)	i	?	19%	?	?
CC1CCCN(CCCNC(=O)c2cc3c(s2)-c2ccccc2OC3)C1 (configuration not stated)	?	?	-1%	?	i
Cc1ccc(N(CC(=O)NCc2ccco2)C(=O)CNS(=O)(=O)c2ccccc2)c(C)c1	i	-14%	-1%	-4%	i
COc1ccc(-c2cc3ccc(O)c(CN4CCN(C)CC4)c3oc2=O)cc1OC	.	.	0%	.	.
COc1ccc2nc(NCc3ccccc3)[nH]c2c1	9.2µM*	18µM*	16µM*	15µM*	?
Cc1cccc2c(Nc3ccc4c(c3)OCO4)nc(CN3CCC(N4CCCCC4)CC3)nc12	.	.	9%	.	.
N#Cc1cnn(-c2nc(SCc3ccccc3)nc3sc4c(c23)CCCC4)c1N	i	0%	-4%[38.3 µM]	1%	21µM*
COc1ccc([C@H]2[C@H](C(=O)OC(C)(C)C)N3N=Cc4ccccc4C3C23C(=O)c2ccccc2C3=O)cc1OC (some centres not stated)	i	3%	8%	-3%	8.2µM*
COCCn1c(=O)c(-c2ccc(Cl)cc2)nc2cnc(Nc3ccccc3)nc21	.	.	2%	.	.
CCOc1ccc(CN(C)CC(O)COC(c2ccc(OC)cc2)c2ccc(OC)cc2)cc1 (configuration not stated)	?	18µM*	-4%	?	?
O=C1CCCN1c1ccc(S(=O)(=O)NCCc2ccc(Cl)cc2)cc1	i	5%	5%[38.3 µM]	-2%	18µM*
SMILES	KB-3-1 cytotox	MCF10A rereplic	PINK1 modulator	SW480 rereplic	KB-V1 cytotox
O=C(CN1CCc2cc3c(cc2C1)OCCCO3)Nc1cccc(Br)c1	i	17%	0%	-9%	i
Cc1ccc(CN(Cc2ccco2)C(=O)c2oc3c(C)c(C)ccc3c2C)cc1	i	.	5%	.	i
CCn1nc(-c2ccccc2)c(-c2ccccc2)c(C(=O)Nc2nc(C)c(C(C)=O)s2)c1=O	.	.	-1%	.	.
CC(=O)c1c(C)[nH]c(C(=O)Nc2cccc(C(F)(F)F)c2)c1C	?	4%	?	9%	13µM*
O=C(CSc1nc2ccccc2nc1Cc1ccc(Cl)cc1)N1CCN(c2ccccc2F)CC1	i	.	1%	.	i
CS(=O)(=O)c1ccc(C(=O)OCC(=O)Nc2cccnc2Cl)cc1[N+](=O)[O-]	?	3.7µM*	0%	?	i
CCOC(=O)c1nc(NNC(C)=O)sc1C	i	0%	1%	-1%	i
O=C(Cc1ccccc1)Nc1ccc(Cl)cn1	i	2%	0%	-6%[9.22 µM]	i
C(=C\c1ccccc1)/CN1CCN(C(c2cc3ccccc3o2)c2nnnn2C2CCCC2)CC1 (configuration not stated)	?	.	7%	.	i
Cc1cccc(-n2c(C)cc(/C=C3\C(=N)N4N=C(CC(C)C)SC4=NC3=O)c2C)c1	i	1%	15%	-3%	i
O=C(c1ccccc1)N1CCCc2ccccc21	i	-3%	0%	-1%	i
CCOc1ccc(C(=O)N/N=C/c2cc([N+](=O)[O-])cs2)cc1	i	5%	2%	4%	i
Cc1csc(NC(=O)CSc2ncnc3c2cnn3-c2ccccc2Cl)n1	?	22µM*	5%	21%	?
O=C(Nc1ccc([N+](=O)[O-])cc1)Nc1ccc(OC(F)F)c(Cl)c1	5.8µM*	?	?	18µM*	4.6µM*
CCCCCn1c(CN2CCN(c3ccc(OC)cc3)CC2)nc2c1c(=O)[nH]c(=O)n2C	i	.	10%	.	i
O=C(c1ccco1)N1CCN(Cc2csc(-c3ccccc3Cl)n2)CC1	.	19%	3%	21%	.
CCCCCCCCNC(=O)c1cnsn1	i	-1%	4%	0.52µM*	i
Cc1ccc(C(=O)c2cn(Cc3cccc(F)c3)c3nc(C)ccc3c2=O)cc1	i	.	0%	.	i
